Results from PubChem BioAssay (NCATS).
Results filed as inconclusive are left out. Active and inactive are the calls of the source. Unless noted, calls come from the whole dose curve; as a rule, active = well fitted curve in either direction with a large enough effect (not every such curve was filed as active); inconclusive = small, poorly fitted or top-dose-only effect, or another doubt; inactive = flat fitted curve, though single readings scatter.

biological target: Cytochrome P450 1A2 (Homo sapiens) (UniProt P05177); assay: p450-cyp1a2 (AID 410; calls by dose curve; note: potency is the fitted concentration of half-maximal effect;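 for activity change, negative = inhibition: -100% = full effect of reference inhibitor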); conditions: recombinant CYP1A2, luciferin-ME demethylation, luminescence; series mostly up to 57 µM; activity change, negative = inhibition: at the top concentration
Sequence (P05177 whole entry, looked up): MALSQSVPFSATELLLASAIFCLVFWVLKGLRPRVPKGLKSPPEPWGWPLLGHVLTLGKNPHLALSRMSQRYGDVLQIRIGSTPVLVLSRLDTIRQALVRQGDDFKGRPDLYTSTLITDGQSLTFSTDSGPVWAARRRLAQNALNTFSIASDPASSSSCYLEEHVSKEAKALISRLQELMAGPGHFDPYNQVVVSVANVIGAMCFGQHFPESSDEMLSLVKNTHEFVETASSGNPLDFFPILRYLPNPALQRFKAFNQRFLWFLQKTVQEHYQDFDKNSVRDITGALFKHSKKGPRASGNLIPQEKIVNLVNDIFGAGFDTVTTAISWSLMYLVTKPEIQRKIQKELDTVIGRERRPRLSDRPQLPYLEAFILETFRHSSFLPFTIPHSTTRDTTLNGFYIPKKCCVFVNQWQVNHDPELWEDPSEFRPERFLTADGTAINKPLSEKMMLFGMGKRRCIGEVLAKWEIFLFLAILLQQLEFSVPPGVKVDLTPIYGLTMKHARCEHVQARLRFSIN
Outline: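 Read-out is luminescence from luciferin produced by CYP1A2 demethylation of Luciferin-ME (100uM, at Km). Detection reagent stopped the 60 min NADPH-dependent reaction; signals were normalized to 57 uM furafylline.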

Row | SMILES | Potency | activity change, negative = inhibition
1 | COCCNc1ncnc2ccc(-c3ccccc3OC)cc12 | 2 µM (active) | –
2 | CS(=O)(=O)Nc1cccc(-c2nc(Nc3ccncc3)c3ccccc3n2)c1 | 0.631 µM (active) | –
3 | COc1ccccc1-c1nc(Nc2ccncc2)c2ccccc2n1 | 0.316 µM (active) | –
4 | CN(C)c1ncc2nc(-c3ccccc3)c(=O)n(C)c2n1 | 1 µM (active) | –
5 | CN(C)c1ccc(-c2cncnc2NCCN2CCOCC2)cc1 | 15.8 µM (active) | –
6 | COc1ccc(-c2nc3cnc(N4CCN(C)CC4)nc3n(CCc3ccccc3)c2=O)cc1 | – | -5.9% (inactive)
7 | COc1ccccc1CNc1cc(-c2cccnc2)ncn1 | 1 µM (active) | –
8 | CCNc1ncc2nc(CCc3ccccc3)c(=O)n(Cc3cccc(OC)c3)c2n1 | 12.6 µM (active) | –
9 | CN(Cc1ccco1)c1ncnc2ccc(-c3cccc(NS(C)(=O)=O)c3)cc12 | 0.398 µM (active) | –
10 | CN1CCN(c2ncnc3ccc(-c4cccc(C#N)c4)cc23)CC1 | 1.26 µM (active) | –
11 | N#CCCn1c(=O)c(-c2ccc(Cl)cc2)nc2cnc(N3CCOCC3)nc21 | 15.8 µM (active) | –
12 | CN(C)c1ccc(-c2cc(N(C)Cc3ccco3)ncn2)cc1 | 0.316 µM (active) | –
13 | COc1ccc2[nH]cc(CCNc3ncncc3-c3ccccc3OC)c2c1 | 2.51 µM (active) | –
14 | COCCn1c(=O)c(-c2ccccc2)nc2cnc(Oc3cccc(Cl)c3)nc21 | 1 µM (active) | –
15 | Cc1cnc(CNc2ncnc3ccc(-c4ccc(N(C)C)cc4)cc23)cn1 | 1 µM (active) | –
16 | O=c1c(CCc2ccccc2)nc2cnc(Oc3ccccc3)nc2n1C1CC1 | 7.94 µM (active) | –
17 | Cn1c(=O)c(-c2ccc(Cl)cc2)nc2cncnc21 | 0.0251 µM (active) | –
18 | CCNc1ncc2nc(CCc3ccccc3)c(=O)n(CCC#N)c2n1 | 3.98 µM (active) | –
19 | COc1ccc2[nH]cc(CCNc3cc(-c4cccc(C#N)c4)ncn3)c2c1 | 0.794 µM (active) | –
20 | CN(C)c1ncc2nc(CCc3ccccc3)c(=O)n(CCC#N)c2n1 | 2 µM (active) | –
21 | COc1ccccc1-c1ccc2ncnc(N3CCOCC3)c2c1 | 0.631 µM (active) | –
22 | Cc1cnc(CNc2ncnc3ccc(-c4ccccc4C)cc23)cn1 | 6.31 µM (active) | –

test system: not listed separately; assay: NFAT Signaling Pathway (AID 444); conditions: Jurkat NFAT-bla M1, carbachol, beta-lactamase ratio, 5 h; at 7.69 µM (top of the series) unless noted;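 note: carbachol stimulus at about its EC50 of 1 µM final; % is set by controls: 0 for no effect and ±100 for the full control effect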
Outline: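 Jurkat cells with NFAT-driven β-lactamase reporter and co-expressed M1 receptor, stimulated with carbachol (final 1 uM, ~EC50), compound titration, 5 h at 37 °C. CCF4 loaded 1 h at RT; 460/530 nm ratio gave %activity and AC50.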

Row | SMILES | activity change, negative = inhibition
23 | O=c1c(CCc2ccccc2)nc2cnc(N3CCNCC3)nc2n1Cc1cccs1 | 3.16% (inactive)
24 | COc1ccc(Oc2ncc3nc(-c4ccc(F)cc4)c(=O)n(C[C@H]4CCCO4)c3n2)cc1 | 0.101% (inactive)
25 | COCCn1c(=O)c(CCc2ccccc2)nc2cnc(Oc3ccccc3)nc21 | 7.7% (inactive)
26 | COc1ncc2nc(-c3ccccc3)c(=O)n(CCc3ccccc3)c2n1 | -3.72% (inactive)
27 | COc1ccccc1CNc1cc(-c2cccnc2)ncn1 | -5.01% (inactive)
28 | CCNc1ncc2nc(CCc3ccccc3)c(=O)n(Cc3cccc(OC)c3)c2n1 | -6.29% (inactive)
29 | CN(Cc1ccco1)c1ncnc2ccc(-c3cccc(NS(C)(=O)=O)c3)cc12 | 14.3% (inactive)
30 | CN1CCN(c2ncnc3ccc(-c4cccc(C#N)c4)cc23)CC1 | -4.66% (inactive)
31 | COc1cccc(Nc2ncc3ncc(=O)n(Cc4ccc(F)cc4)c3n2)c1 | -8.23% (inactive)
32 | COc1ccccc1CNc1ccnc(-c2cccc(NS(C)(=O)=O)c2)n1 | 2.18% (inactive)
33 | COc1cccc(-c2ccc3ncnc(N4CCNCC4)c3c2)c1 | 11.4% (inactive)
34 | CN(C)c1ccc(-c2cc(N(C)Cc3ccco3)ncn2)cc1 | 3.68% (inactive)
35 | CN1CCN(c2ncnc3ccc(-c4ccccc4C(F)(F)F)cc23)CC1 | -19.6% (inactive)
36 | COCCn1c(=O)c(-c2ccccc2)nc2cnc(Oc3cccc(Cl)c3)nc21 | -9.21% (inactive)
37 | Cc1cnc(CNc2ncnc3ccc(-c4ccc(N(C)C)cc4)cc23)cn1 | 5.72% (inactive)
38 | COc1ccc(Oc2ncc3nc(-c4cc(F)cc(F)c4)c(=O)n(C4CC4)c3n2)cc1 | -5.46% (inactive)
39 | O=c1c(CCc2ccccc2)nc2cnc(Oc3ccccc3)nc2n1C1CC1 | -5.31% (inactive)
40 | COc1ccccc1-c1nccc(NCc2cccs2)n1 | -12.7% (inactive)
41 | CCNc1ncc2nc(CCc3ccccc3)c(=O)n(CCC#N)c2n1 | -10.7% (inactive)
42 | Cc1cnc(CNc2ncnc3ccc(-c4ccccc4C)cc23)cn1 | -7.95% (inactive)

test system: not listed separately; assay: Stat Signaling Pathway (AID 446); conditions: ME-180 (cervical carcinoma) SIE beta-lactamase reporter, IL-6 stimulated, 5 h; series mostly up to 7.69 µM; activity, negative = inhibition: at the top concentration;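 note: ME-180 cervical cancer cells given 40 pM IL-6 alongside compound; SIE-controlled beta-lactamase reporter measured as 460/530 nm FRET emission ratio; % is set by controls: 0 for no effect and ±100 for the full control effect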
Outline: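 FRET read-out (405 nm excitation, 460/530 nm emission) of a beta-lactamase reporter under a STAT-inducible element in ME-180 cervical carcinoma cells. Cells with compound receive 40 pM IL-6 for 5 h. Values are normalised to AC90 stimulation and AC90 JAK-inhibitor controls.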

Row | SMILES | activity, negative = inhibition
43 | COCCNc1ncnc2ccc(-c3ccccc3OC)cc12 | -10.1% (inactive)
44 | O=c1c(-c2cccc(F)c2)nc2cncnc2n1Cc1ccc(F)cc1 | -6.71% (inactive)
45 | CS(=O)(=O)Nc1cccc(-c2nc(Nc3ccncc3)c3ccccc3n2)c1 | -19.8% (inactive)
46 | COc1ccccc1-c1nc(Nc2ccncc2)c2ccccc2n1 | 3.46% (inactive)
47 | COc1ccc(Oc2ncc3nc(-c4ccc(F)cc4)c(=O)n(C[C@H]4CCCO4)c3n2)cc1 | -16.7% (inactive)
48 | COCCn1c(=O)c(CCc2ccccc2)nc2cnc(Oc3ccccc3)nc21 | -17.8% (inactive)
49 | COc1ncc2nc(-c3ccccc3)c(=O)n(CCc3ccccc3)c2n1 | 1.17% (inactive)
50 | CN(C)c1ccc(-c2cncnc2NCCN2CCOCC2)cc1 | -2.04% (inactive)
51 | COc1ccccc1CNc1cc(-c2cccnc2)ncn1 | 8.08% (inactive)
52 | CCNc1ncc2nc(CCc3ccccc3)c(=O)n(Cc3cccc(OC)c3)c2n1 | -8.37% (inactive)
53 | CN(Cc1ccco1)c1ncnc2ccc(-c3cccc(NS(C)(=O)=O)c3)cc12 | -16.7% (inactive)
54 | CN(C)c1nc(-c2cccc(C#N)c2)nc2ccccc12 | 14% (inactive)
55 | CN1CCN(c2ncnc3ccc(-c4cccc(C#N)c4)cc23)CC1 | 10.4% (inactive)
56 | COc1cccc(Nc2ncc3ncc(=O)n(Cc4ccc(F)cc4)c3n2)c1 | -24.1% (inactive)
57 | COc1ccccc1CNc1ccnc(-c2cccc(NS(C)(=O)=O)c2)n1 | -16.2% (inactive)
58 | N#CCCn1c(=O)c(-c2ccc(Cl)cc2)nc2cnc(N3CCOCC3)nc21 | 13.6% (inactive)
59 | O=c1c(CCc2ccccc2)nc2cnc(Nc3ccccc3)nc2n1C[C@H]1CCCO1 | 22.4% (inactive)

Row | SMILES | activity, negative = inhibition
60 | CN(C)c1ccc(-c2cc(N(C)Cc3ccco3)ncn2)cc1 | -8.41% (inactive)
61 | COc1ccccc1CNc1ccnc(-c2cccnc2)n1 | -11% (inactive)
62 | CN(C)c1ncnc2ccc(-c3cccc(NS(C)(=O)=O)c3)cc12 | -17.4% (inactive)
63 | CN1CCN(c2ncnc3ccc(-c4ccccc4C(F)(F)F)cc23)CC1 | 17.4% (inactive)
64 | COc1ccc2[nH]cc(CCNc3ncncc3-c3ccccc3OC)c2c1 | -11.6% (inactive)
65 | COCCn1c(=O)c(-c2ccccc2)nc2cnc(Oc3cccc(Cl)c3)nc21 | -7.25% (inactive)
66 | Cc1cnc(CNc2ncnc3ccc(-c4ccc(N(C)C)cc4)cc23)cn1 | -13.4% (inactive)
67 | COc1ccc(Oc2ncc3nc(-c4cc(F)cc(F)c4)c(=O)n(C4CC4)c3n2)cc1 | -8.21% (inactive)
68 | COc1ccccc1-c1ccc2ncnc(N3CCNCC3)c2c1 | 4.49% (inactive)
69 | O=c1c(CCc2ccccc2)nc2cnc(Oc3ccccc3)nc2n1C1CC1 | -20.3% (inactive)
70 | Cn1c(=O)c(-c2ccc(Cl)cc2)nc2cncnc21 | 0.164% (inactive)
71 | COc1ccccc1-c1nccc(NCc2cccs2)n1 | 13.5% (inactive)
72 | CCNc1ncc2nc(CCc3ccccc3)c(=O)n(CCC#N)c2n1 | -8.03% (inactive)
73 | COc1ccc2[nH]cc(CCNc3cc(-c4cccc(C#N)c4)ncn3)c2c1 | -11.9% (inactive)
74 | CN(C)c1ncc2nc(CCc3ccccc3)c(=O)n(CCC#N)c2n1 | -12% (inactive)
75 | COc1ccccc1-c1ccc2ncnc(N3CCOCC3)c2c1 | 6.33% (inactive)
76 | Cc1cnc(CNc2ncnc3ccc(-c4ccccc4C)cc23)cn1 | -14% (inactive)
